For orientation: inhibition means the relative decrease from the control value, in per cent.

SMILES strings stand for the structures.

The target in test [1] is Serine/threonine-protein kinase pim-2 (Homo sapiens) (UniProt Q9P1W9). To be noted: at 1 µM.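 Also: each value is a mean of the inhibition measurements against the kinase.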
The target in test [2] is Serine/threonine-protein kinase pim-3 (Homo sapiens) (UniProt Q86V86). Conditions: at 0.1 µM.
Test [3] has the same target. To be noted: at 1 µM.
Test [4] concerns the target T1, MAP kinase-activated protein kinase 5 (Homo sapiens) (UniProt Q8IW41).
T1 sequence (whole entry): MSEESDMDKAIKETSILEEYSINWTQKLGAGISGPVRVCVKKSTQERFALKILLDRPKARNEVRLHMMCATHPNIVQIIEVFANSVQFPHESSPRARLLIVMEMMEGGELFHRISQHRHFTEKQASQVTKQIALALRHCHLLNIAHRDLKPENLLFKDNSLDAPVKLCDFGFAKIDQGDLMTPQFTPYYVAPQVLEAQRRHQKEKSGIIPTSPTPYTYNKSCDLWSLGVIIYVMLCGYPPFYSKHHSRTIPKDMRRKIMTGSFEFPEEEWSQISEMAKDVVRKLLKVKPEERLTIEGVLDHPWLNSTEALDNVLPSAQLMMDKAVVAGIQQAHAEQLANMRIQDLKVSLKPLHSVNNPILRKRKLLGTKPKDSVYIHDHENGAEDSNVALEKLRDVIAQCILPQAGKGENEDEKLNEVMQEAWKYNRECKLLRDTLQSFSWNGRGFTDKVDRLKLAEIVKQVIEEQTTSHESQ
Conditions: at 0.1 µM.

The target of test [5] is T1, MAP kinase-activated protein kinase 5 (Homo sapiens). To be noted: at 1 µM.
Test [6] addresses Serine/threonine-protein kinase SIK1 (Homo sapiens) (UniProt P57059). Conditions: at 0.1 µM.
Test [7] has the same target. Conditions: at 1 µM.
Test [8] addresses Serine/threonine-protein kinase SIK2 (Homo sapiens) (UniProt Q9H0K1). To be noted: at 0.1 µM.
Test [9] has the same target. Conditions: at 1 µM.
In test [10] the target is T2, Serine/threonine-protein kinase TBK1 (Homo sapiens) (UniProt Q9UHD2).
T2 sequence (whole entry): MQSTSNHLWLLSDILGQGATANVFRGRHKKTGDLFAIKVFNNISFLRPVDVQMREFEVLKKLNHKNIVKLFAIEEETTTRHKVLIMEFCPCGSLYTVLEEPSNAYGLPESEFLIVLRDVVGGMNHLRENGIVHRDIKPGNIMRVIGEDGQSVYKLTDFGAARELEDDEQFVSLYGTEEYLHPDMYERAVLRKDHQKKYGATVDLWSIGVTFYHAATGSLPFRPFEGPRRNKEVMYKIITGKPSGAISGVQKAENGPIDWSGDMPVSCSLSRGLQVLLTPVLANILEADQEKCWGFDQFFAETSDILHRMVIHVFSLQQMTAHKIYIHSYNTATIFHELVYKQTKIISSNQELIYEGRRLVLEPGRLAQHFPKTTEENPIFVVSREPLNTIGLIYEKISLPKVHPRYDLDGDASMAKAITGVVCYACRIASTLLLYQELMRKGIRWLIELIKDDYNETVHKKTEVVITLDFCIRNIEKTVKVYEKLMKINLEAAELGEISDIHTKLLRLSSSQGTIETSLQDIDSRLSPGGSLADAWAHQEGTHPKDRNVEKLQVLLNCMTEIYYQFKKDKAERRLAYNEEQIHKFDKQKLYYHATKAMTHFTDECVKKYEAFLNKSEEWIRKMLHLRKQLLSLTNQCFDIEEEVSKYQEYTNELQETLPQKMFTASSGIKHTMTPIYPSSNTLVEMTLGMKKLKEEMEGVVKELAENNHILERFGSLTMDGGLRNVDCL
Conditions: at 0.1 µM.

Test [11] concerns the target T2, Serine/threonine-protein kinase TBK1 (Homo sapiens). Conditions: at 1 µM.
Test [12] deals with T3, Testis-specific serine/threonine-protein kinase 1 (Homo sapiens) (UniProt Q9BXA7).
T3 sequence (whole entry): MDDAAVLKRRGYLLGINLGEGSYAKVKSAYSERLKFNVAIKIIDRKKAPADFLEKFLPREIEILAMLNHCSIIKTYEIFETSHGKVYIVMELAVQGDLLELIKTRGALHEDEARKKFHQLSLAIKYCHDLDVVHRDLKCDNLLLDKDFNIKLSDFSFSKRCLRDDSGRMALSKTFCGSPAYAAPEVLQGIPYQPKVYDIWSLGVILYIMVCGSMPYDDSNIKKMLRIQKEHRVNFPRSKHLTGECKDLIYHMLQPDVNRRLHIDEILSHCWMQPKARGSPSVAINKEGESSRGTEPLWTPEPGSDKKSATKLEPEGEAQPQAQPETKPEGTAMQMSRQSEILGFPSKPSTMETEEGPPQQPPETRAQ
To be noted: at 0.1 µM.

In test [13] the target is T3, Testis-specific serine/threonine-protein kinase 1 (Homo sapiens). Conditions: at 1 µM.
Test [14] addresses T4, Testis-specific serine/threonine-protein kinase 2 (Homo sapiens) (UniProt Q96PF2).
T4 sequence (whole entry): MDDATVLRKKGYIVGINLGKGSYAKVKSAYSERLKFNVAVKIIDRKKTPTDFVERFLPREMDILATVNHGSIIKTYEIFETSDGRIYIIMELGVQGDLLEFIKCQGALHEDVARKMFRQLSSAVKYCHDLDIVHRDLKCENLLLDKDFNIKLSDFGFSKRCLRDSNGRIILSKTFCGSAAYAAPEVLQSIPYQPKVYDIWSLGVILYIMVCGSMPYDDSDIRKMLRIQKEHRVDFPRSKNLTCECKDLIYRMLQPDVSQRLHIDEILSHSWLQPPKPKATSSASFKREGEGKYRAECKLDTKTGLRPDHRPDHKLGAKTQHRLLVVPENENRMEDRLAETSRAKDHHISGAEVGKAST
To be noted: at 0.1 µM.

Test [15] has as its target T4, Testis-specific serine/threonine-protein kinase 2 (Homo sapiens). To be noted: at 1 µM.
Test [16] concerns the target Casein kinase I isoform alpha (Homo sapiens) (UniProt P48729). Conditions: at 0.1 µM.
Test [17] has the same target. To be noted: at 1 µM.
Test [18] addresses Casein kinase I isoform gamma-1 (Homo sapiens) (UniProt Q9HCP0). To be noted: at 0.1 µM.
For test [19] the target is unchanged. Conditions: at 1 µM.
The target in test [20] is Casein kinase I isoform gamma-2 (Homo sapiens) (UniProt P78368). Conditions: at 0.1 µM.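 Also: values are mean inhibition figures reported as part of the GSK PKIS dataset.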
Sequence of Casein kinase I isoform gamma-2 (Homo sapiens) (P78368 whole entry, looked up, canonical isoform): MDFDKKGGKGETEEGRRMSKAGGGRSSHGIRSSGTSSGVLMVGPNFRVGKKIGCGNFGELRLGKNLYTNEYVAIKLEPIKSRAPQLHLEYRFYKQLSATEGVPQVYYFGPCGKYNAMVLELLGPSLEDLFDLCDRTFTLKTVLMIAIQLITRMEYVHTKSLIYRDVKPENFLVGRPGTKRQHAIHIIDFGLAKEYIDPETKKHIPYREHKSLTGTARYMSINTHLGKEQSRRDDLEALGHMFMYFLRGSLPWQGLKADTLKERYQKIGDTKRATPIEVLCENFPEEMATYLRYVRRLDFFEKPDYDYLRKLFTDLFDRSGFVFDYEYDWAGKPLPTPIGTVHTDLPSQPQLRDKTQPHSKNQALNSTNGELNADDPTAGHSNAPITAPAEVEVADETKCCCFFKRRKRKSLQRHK

Sequence of Casein kinase I isoform alpha (Homo sapiens) (P48729 2-337 limits assumed): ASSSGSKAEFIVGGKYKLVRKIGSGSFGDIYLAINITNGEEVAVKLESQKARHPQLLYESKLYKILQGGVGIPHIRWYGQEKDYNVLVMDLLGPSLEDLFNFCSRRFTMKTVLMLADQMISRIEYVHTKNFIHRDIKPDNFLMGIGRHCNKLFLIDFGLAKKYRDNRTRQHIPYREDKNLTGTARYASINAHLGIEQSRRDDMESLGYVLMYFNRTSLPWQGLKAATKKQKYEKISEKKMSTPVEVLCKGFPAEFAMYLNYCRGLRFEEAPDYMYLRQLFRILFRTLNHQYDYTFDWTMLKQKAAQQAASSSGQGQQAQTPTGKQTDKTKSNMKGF
Sequence of Serine/threonine-protein kinase SIK2 (Homo sapiens) (Q9H0K1 whole entry, looked up): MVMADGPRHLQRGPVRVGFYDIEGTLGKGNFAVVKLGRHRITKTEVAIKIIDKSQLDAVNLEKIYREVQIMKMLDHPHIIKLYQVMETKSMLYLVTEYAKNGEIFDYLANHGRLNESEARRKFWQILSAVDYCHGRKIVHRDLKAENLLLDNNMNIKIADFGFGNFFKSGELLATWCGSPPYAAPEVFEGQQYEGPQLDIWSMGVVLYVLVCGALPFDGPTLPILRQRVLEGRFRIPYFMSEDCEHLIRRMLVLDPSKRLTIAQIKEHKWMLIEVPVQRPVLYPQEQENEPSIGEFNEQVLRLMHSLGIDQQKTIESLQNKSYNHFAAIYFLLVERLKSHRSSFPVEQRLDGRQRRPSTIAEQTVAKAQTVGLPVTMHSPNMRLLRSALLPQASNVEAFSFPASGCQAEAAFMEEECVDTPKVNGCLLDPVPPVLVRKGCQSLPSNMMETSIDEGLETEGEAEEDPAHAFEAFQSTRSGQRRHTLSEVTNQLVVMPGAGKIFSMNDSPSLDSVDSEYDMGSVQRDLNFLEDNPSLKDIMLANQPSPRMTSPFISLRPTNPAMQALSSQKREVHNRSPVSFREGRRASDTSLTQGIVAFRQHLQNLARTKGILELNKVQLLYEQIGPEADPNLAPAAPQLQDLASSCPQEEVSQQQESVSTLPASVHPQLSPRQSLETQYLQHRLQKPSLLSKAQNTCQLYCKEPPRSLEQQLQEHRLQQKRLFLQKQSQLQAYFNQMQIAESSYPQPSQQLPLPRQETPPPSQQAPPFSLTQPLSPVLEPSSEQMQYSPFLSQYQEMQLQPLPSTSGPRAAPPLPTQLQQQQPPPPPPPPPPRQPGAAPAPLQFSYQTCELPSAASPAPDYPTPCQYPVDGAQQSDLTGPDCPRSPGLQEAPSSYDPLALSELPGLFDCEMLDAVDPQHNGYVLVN
Sequence of Serine/threonine-protein kinase SIK1 (Homo sapiens) (P57059 whole entry): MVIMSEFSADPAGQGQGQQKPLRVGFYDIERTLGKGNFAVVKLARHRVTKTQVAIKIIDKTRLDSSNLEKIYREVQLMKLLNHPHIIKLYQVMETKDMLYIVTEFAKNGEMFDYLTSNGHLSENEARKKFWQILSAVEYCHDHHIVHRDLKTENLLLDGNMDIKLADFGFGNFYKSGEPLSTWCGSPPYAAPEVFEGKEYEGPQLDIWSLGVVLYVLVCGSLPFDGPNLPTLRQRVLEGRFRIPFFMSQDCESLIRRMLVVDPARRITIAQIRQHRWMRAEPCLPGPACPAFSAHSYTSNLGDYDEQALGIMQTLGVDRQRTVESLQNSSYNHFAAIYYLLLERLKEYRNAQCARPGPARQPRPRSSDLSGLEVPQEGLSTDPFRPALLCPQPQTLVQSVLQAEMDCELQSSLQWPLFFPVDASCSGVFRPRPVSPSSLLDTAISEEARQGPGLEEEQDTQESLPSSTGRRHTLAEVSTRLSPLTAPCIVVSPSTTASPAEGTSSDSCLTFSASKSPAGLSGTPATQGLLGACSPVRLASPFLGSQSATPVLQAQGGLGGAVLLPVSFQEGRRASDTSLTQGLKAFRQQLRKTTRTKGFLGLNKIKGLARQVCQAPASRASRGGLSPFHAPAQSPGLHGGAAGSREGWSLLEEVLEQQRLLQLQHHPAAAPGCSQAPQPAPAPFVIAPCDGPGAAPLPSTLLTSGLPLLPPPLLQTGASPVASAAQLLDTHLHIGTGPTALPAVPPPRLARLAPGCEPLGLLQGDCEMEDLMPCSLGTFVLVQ
Sequence of Serine/threonine-protein kinase pim-2 (Homo sapiens) (Q9P1W9 whole entry, looked up): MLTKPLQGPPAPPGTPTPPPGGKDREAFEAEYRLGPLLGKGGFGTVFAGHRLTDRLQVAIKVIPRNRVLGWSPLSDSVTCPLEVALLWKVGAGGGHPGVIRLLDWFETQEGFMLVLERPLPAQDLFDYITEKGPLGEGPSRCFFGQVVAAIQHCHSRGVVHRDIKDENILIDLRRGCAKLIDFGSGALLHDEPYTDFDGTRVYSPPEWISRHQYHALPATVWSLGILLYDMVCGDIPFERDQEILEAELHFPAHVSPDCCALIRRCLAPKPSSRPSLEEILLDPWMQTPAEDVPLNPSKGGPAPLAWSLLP
Sequence of Casein kinase I isoform gamma-1 (Homo sapiens) (Q9HCP0 whole entry, looked up, canonical isoform): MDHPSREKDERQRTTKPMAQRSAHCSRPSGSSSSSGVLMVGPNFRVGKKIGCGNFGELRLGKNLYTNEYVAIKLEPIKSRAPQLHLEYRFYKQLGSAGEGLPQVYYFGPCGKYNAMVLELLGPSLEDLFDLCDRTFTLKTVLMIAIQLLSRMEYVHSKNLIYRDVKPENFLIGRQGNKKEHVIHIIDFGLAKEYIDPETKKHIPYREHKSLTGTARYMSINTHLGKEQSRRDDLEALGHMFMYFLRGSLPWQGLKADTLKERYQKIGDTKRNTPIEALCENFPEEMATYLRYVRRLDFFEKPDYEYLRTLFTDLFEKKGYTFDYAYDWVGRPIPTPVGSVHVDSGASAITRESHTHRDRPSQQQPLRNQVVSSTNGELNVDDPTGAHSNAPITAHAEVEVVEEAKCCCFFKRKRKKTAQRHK

Turning to `Cc1ccc2c(-c3ccnc(Nc4ccc5c(c4)OCCO5)n3)c(-c3ccc(C(F)(F)F)cc3)nn2n1`, the inhibition was determined as 1.63% in [1]; 0.32% in test [2]; 0.77% in test [3]; 0.37% in test [4]; 0.83% in [5]; 0.02% in [6]. For the same compound, the inhibition in test [7] is -0.13%; in test [8], 10.8%; in test [9], 0.48%; in test [10], 0.84%; in test [11] it was 4.69%; in test [12] it was 1.7%. Moreover, the inhibition in test [13] was 2.26%; in [14] it was 0.67%; in [15], 0.47%; in test [16] it was 0.54%; in [17] it was -3.1%; in test [18] it was 1.24%. In addition, the inhibition in test [19] turned out to be 1.97%; in test [20], 0.1%.

Regarding `Oc1cccc(-c2nc(-c3ccccc3)[nH]c2-c2ccncc2)c1`, the inhibition in [1] was 0.33%; in test [2] it was -1.73%; in [3], 1.72%; in [4], 1.55%; in test [5], 1.19%; in test [6], 8.44%. Further, the inhibition in test [7] is 11.6%; in test [8], 4.34%; in test [9], 10.2%; in test [10], 1.64%; in test [11], 2.77%; in [12] it was 5.01%. The inhibition in [13] came to 2.8%; in test [14], 3.51%; in [15], 2.57%; in test [16], 12.6%; in [17], 23.9%; in test [18], 2.26%. Moreover, the results for the inhibition in test [19] and in [20] were 3.29% and 2.14%, respectively.

In the case of `COc1ccc(-c2nn3ncccc3c2-c2ccnc(Nc3cccc(C(F)(F)F)c3)n2)cc1`, the inhibition in test [1] is 0.24%; in test [2], -0.01%; in test [3], 0.75%; in test [4], 1.02%; in test [5] it was 1.07%; in test [6] it was 7.99%. The inhibition is 2.26% in [7]; 4.76% in [8]; 8.4% in [9]; 0.76% in test [10]; 1.7% in test [11]; 0.61% in test [12]. Also, the inhibition amounted to 1.94% in [13]; 1.17% in test [14]; 0.38% in test [15]; 0.44% in test [16]; 2.43% in test [17]; 2.67% in [18]. The inhibition in [19] came out at 2.71%; in test [20], 2.72%.

For the compound `Cc1ccc(Nc2ccnc(Nc3cccc(C(N)=O)c3)n2)cc1O`, the inhibition in test [1] was -3.06%; in [2], 0.18%; in test [3] it was 1.91%; in test [4], 1.13%; in test [5], 1.29%; in test [6], 29.8%. For the same compound, the inhibition in test [7] was determined as 80.2%; in test [8], 13.1%; in test [9], 53.5%; in test [10] it was 2.74%; in test [11], 19.6%; in test [12] it was 3.41%. In addition, the inhibition in test [13] is 5.19%; in test [14], 1.39%; in [15], 1.65%; in test [16], 1.66%; in test [17] it was 4.05%; in test [18], -1.2%. The values for the inhibition in [19] and in [20] were 1.43% and -1.06%, respectively.

Turning to `Cc1ccc(NC(=O)CC2CC2)cc1-c1ccc(C(=O)NCC2CC2)cc1`, the inhibition in test [1] turned out to be 0.37%; in test [2], 0.23%; in test [3], 1.25%; in test [4], 1.21%; in test [5], 1.26%; in test [6], 3.64%. The inhibition in test [7] was found to be 9.75%; in [8], 5.46%; in test [9], 4.87%; in test [10], 2.81%; in test [11], 5.71%; in [12], 3.65%. The inhibition amounted to 2.94% in test [13]; 2.59% in test [14]; 1.29% in [15]; 7.12% in [16]; 3.9% in test [17]; 1.42% in test [18]. Also, the inhibition came to 2.32% in test [19] and 2.95% in test [20].

The values are drawn from ChEMBL document CHEMBL1961873, “Compounds: GSK PKIS; Assays: Nanosyn kinase panel” (2012).
